In the experiment the target is Solute carrier family 2, facilitated glucose transporter member 1 (Homo sapiens) (UniProt P11166). The experiment in a line: ST_JUDE_LEISH: Cytotoxicity at 2uM final concentration against transgenic Leishmania Mexicana promastigotes LmGLUT1 that are glucose transport deficient and complemented with the human glucose transporter GLUT1. Activity is measured by DNA content using SYBR green in vitro. The format is functional.
Sequence of Solute carrier family 2, facilitated glucose transporter member 1 (Homo sapiens) (P11166 whole entry): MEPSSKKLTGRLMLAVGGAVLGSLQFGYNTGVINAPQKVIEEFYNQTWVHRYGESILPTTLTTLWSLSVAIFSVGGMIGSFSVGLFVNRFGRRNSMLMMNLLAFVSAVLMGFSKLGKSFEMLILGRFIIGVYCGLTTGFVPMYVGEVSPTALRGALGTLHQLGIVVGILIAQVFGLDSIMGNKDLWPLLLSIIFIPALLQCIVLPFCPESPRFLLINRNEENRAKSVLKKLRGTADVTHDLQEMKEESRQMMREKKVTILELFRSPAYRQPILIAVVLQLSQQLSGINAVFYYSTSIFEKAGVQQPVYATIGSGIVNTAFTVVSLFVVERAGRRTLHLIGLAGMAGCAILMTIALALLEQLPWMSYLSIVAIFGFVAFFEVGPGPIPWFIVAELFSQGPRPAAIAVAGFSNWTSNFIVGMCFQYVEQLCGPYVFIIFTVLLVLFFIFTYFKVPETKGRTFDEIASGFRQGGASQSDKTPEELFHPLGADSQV
As a reminder, the inhibition is the change of the read-out against control, counted positive when it falls. Molecule `O=C(/C=C/c1ccc(Cl)c(Cl)c1)N1CCC(CN2CCC(c3c[nH]c4ncccc34)CC2)CC1` yielded an inhibition of 4.3%. The molecule `CCOc1cc(C(=O)N[C@@H](Cc2ccccc2)[C@H](O)CNCc2cc(OC)cc(OC)c2)cc(N2CCCCS2(=O)=O)c1` gave an inhibition of 0.3%. Consider `CC(C)(C)c1ccc(C(=O)N2CCC3(CC2)C(=O)N(CC(=O)NCC2CCCO2)CN3c2ccccc2)cc1` (centres undefined), for which the inhibition was found to be 0.44%.

`Cc1cccc2nc(-c3ccc(-c4cccc(NC(=O)CCc5c[nH]cn5)c4)s3)[nH]c12` yielded an inhibition of 3.85%.

For `C[C@H](NC(=O)c1c(CN2CCC(N3CCCCC3)CC2)c(-c2ccccc2)nc2cc(O)ccc12)C1CCCCC1`, the inhibition turned out to be 4.25%. `CN1CCC(C(=O)Nc2cccc(-c3cccc(-c4nc5cc(F)ccc5[nH]4)c3)c2)CC1` registered an inhibition of 4.7%. In the case of `CC(C)CCNc1nc(NCCc2ccccc2)c2cc(O)ccc2n1` it was 7.05%.

As to `c1ccc(Oc2ccc(Nc3ccnc4cc(-c5ccc(CNCCN6CCOCC6)o5)ccc34)cc2)cc1`, the inhibition was determined as 2.2%. The molecule `O=C(Nc1ccc(C(F)(F)F)cc1)c1ccc(S(=O)(=O)NC2CCCN(CC3CCCCC3)C2)cc1` (centres undefined) yielded an inhibition of 6.6%. In the case of `CCC(CC)(Cc1ccccc1)NC(=O)[C@H](CC(C)C)Nc1ccc(C#N)c2ccccc12` it was 13.3%; in that of `c1ccc(CCNCc2ccc(-c3ccc(CNC4CCN(Cc5ccccc5)CC4)cc3)nc2)cc1`, 5.76%; in that of `CC1(C)N=C(N)N=C(N)N1OCCc1ccc2ccccc2c1`, 1.63%. In turn, `O=C(Nc1cccc(-c2cccc(CN3CCCC3)c2)c1)c1ccc(Cl)cc1` showed an inhibition of 1.55%. The molecule `Cc1cc2nc(-c3ccc(OCC(=O)NCc4ccc(C(C)(C)C)cc4)cc3)[nH]c2cc1C` registered an inhibition of 6.86%.

The record behind these values is ChEMBL document CHEMBL3433997, “St. Jude Leishmania screening dataset” (2016).
